DT40 TDP1 no CPT: qHTS for Inhibitors of human tyrosyl-DNA phosphodiesterase 1 (TDP1): qHTS in cells in absence of CPT. DT40 Tdp1-/- hTDP1 cells, no CPT, ATP luminescence, 48 h. Potency, µM (titrated, usually from 46.2 µM), for the others: at the top dose activity change, negative = growth inhibition, most hits filed as inhibitors. actives 15% (n = 420,000). AID 686978, 2013; also: potency is read from the fitted curve at half-maximal effect; nearly all actives have a fitted effect of over 55% in size
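Cells were dispensed at 400 per well, compounds added by pin tool, plates incubated ≥48 hr at 37 °C, then CellTiter-Glo added for 30 min at room temperature before luminescence reading. Line: DT40 Tdp1-/- complemented with hTDP1; camptothecin omitted.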
IL-1B inflam inh: inhibitors of inflammasome signaling (IL-1 beta secretion); THP-1 LPS/ATP IL-1B secretion, AlphaLISA, 16 h; active compounds read low; activity change, % at 57.5 µM; actives 4.7% (n = 360,000); AID 743279; in the data active = activity change below about -50%; inconclusive = mostly about -30% to -49%
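Secreted IL-1B measured by AlphaLISA bead assay after 16 h compound exposure of THP-1 cells; compounds (final up to 57.5 uM) added 1 h before LPS (250 ng/mL) and ATP (1.25 mM) stimulation; lower signal means less secretion.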
HT1080 IDH1KD tx: toxicity to HT-1080 IDH1 knockdown cells (counter line) | HT-1080 IDH1 knockdown viability, ATP luminescence, 48 h | Potency, µM (titrated, usually from 46.1 µM), inactives show top-dose activity, negative = toxicity, actives largely listed as cytotoxic | actives 2% (n = 360,000);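 also: potency is read from the fitted curve at half-maximal effect; 0% = DMSO wells and -100% = cell-free medium wells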
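Knockdown cells (IDH1KD HT-1080) received compounds 2 h after plating at 750 cells/well and were kept 48 h at 37 °C in 5% FBS RPMI. A CellTiter-Glo luminescence read gave % activity for curve fitting.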
HT1080-NT tox: kills 2HG-producing HT-1080-NT fibrosarcoma cells | actives 1.6% (n = 360,000) | Potency, µM (highest dose often 46.1 µM), for inactives: top-dose activity, negative = less viability, most hits filed as cytotoxic | HT-1080-NT fibrosarcoma viability, CellTiter-Glo ATP luminescence, 48 h;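 also: NT is the 2HG producing partner of a matched IDH1 knockdown line; potency is read from the fitted curve at half-maximal effect; 0% = DMSO-treated cells and -100% = media-only wells without cells; nearly all actives have a fitted effect of over 55% in size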
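HT-1080-NT; 750 cells/well; 5% FBS RPMI; 48 h compound, 37 degrees C; CellTiter-Glo luminescence; curve fitting and curve-class assignment.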
DT40 TDP1 CPT: growth inhibition of DT40 Tdp1-/-;hTDP1 cells with camptothecin (screen for TDP1 inhibitors); chicken DT40 Tdp1-/-;hTDP1 cells + 20 nM CPT, ATP luminescence, 48 h; Potency, µM (series often up to 46.2 µM), for the others: at the top dose activity change, negative = growth inhibition, hits mostly inhibitors; actives 12% (n = 420,000); also: potency is read from the fitted curve at half-maximal effect; nearly all actives have a fitted effect of over 55% in size
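Chicken DT40 Tdp1-/- cells stably complemented with human TDP1 were seeded at 400 cells/well in medium containing 20 nM camptothecin, exposed to pin-transferred compounds, and grown at 37 °C for at least 48 hr. Viability was read as ATP luminescence.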
Starred values were filed as active, the others as inactive; ! = not confirmed by another sample; [ ] = dose if it differs, or a comment. A selection: hits, their analogues and other compounds. The true share with any hit is near 19%. Unless noted, calls follow the shape of the dose curve; as a rule, active = well fitted curve in the direction sought with a large enough effect; inconclusive = small, poorly fitted or top-dose-only effect, or another doubt; inactive = no such curve, though single readings can be large; an effect the other way counts as inactive or inconclusive. Unless noted, % is scaled to controls: 0 for no effect and ±100 for the full control effect.

For Cc1c(CC(=O)N2CCCCC2)c(=O)oc2c(C)c(O)ccc12 the results were DT40 TDP1 no CPT -8.2% and DT40 TDP1 CPT -11.1%.
CCCCNC(=O)c1ccc2c(SCC(=O)O)c3c(nc2c1)CCCC3 was read as DT40 TDP1 no CPT -2.7%, IL-1B inflam inh 1.9, HT1080 IDH1KD tx 5.5%, HT1080-NT tox 5.8% and DT40 TDP1 CPT -6.4%.
O=C(NCc1ccco1)c1ccc2c(c1)OCCO2 was read as DT40 TDP1 no CPT 14.0%, IL-1B inflam inh -10.9, HT1080 IDH1KD tx 4.8%, HT1080-NT tox 21.4% and DT40 TDP1 CPT -3.9%.
`COc1cc(NC(=S)NC(C)(C)C)c(OC)cc1Cl` gave DT40 TDP1 no CPT -17.3%, IL-1B inflam inh 49.1, HT1080 IDH1KD tx 5.5%, HT1080-NT tox -0.7% and DT40 TDP1 CPT inconclusive.
COc1ccccc1N1CCN(c2ncnc3onc(C)c23)CC1 was read as DT40 TDP1 no CPT 14.6µM* and DT40 TDP1 CPT inconclusive.
Cc1ccc(Cl)cc1N1CCN(C(=O)c2ccc3c(c2)CCN3S(=O)(=O)c2ccccc2)CC1 was read as DT40 TDP1 no CPT 10.3µM* and DT40 TDP1 CPT 9.2µM*.
COc1ccc(-c2cc(-c3cc(F)ccc3O)[nH]n2)cc1OC was read as DT40 TDP1 no CPT inconclusive, IL-1B inflam inh -17.9, HT1080 IDH1KD tx inconclusive, HT1080-NT tox -0.2% and DT40 TDP1 CPT inconclusive.
Cc1nc(N)nc(N)c1-c1ccc([N+](=O)[O-])cc1 was read as DT40 TDP1 no CPT 1.46µM*, IL-1B inflam inh 10.3, HT1080 IDH1KD tx 10.3µM*, HT1080-NT tox -2.5% and DT40 TDP1 CPT inconclusive.
Cn1ccnc1SCC(=O)c1ccc([N+](=O)[O-])cc1 was read as DT40 TDP1 no CPT inconclusive, IL-1B inflam inh -14.7, HT1080 IDH1KD tx 13.8%, HT1080-NT tox 17.8% and DT40 TDP1 CPT 18.4µM*.
`C=CCSc1nsc(NC(=O)Nc2ccc(F)cc2)n1` gave DT40 TDP1 no CPT 3.26µM*, IL-1B inflam inh -88.3*, HT1080 IDH1KD tx 2.91µM*, HT1080-NT tox 16.4µM* and DT40 TDP1 CPT 18.4µM*.
Screening Cc1cccc(-c2csc(NC(=O)c3cnccn3)c2C(=O)OC(C)C)c1 returned DT40 TDP1 no CPT -24.1%, IL-1B inflam inh 34.2, HT1080 IDH1KD tx 1.9%, HT1080-NT tox 1.6% and DT40 TDP1 CPT inconclusive.
Screening CCc1ccccc1N(CC)C(=O)c1cn(CC)c(=O)c2cc(OC)c(OC)cc12 returned DT40 TDP1 no CPT 20.6µM*, IL-1B inflam inh -8.0, HT1080 IDH1KD tx -13.4%, HT1080-NT tox -1.8% and DT40 TDP1 CPT inconclusive.
Screening CC(C)(C)c1ccc(OCC(=O)NNC(=S)NC(=O)c2ccccc2[N+](=O)[O-])c(Br)c1 returned DT40 TDP1 no CPT 16.4µM*, IL-1B inflam inh -10.0, HT1080 IDH1KD tx 18.4µM*, HT1080-NT tox inconclusive and DT40 TDP1 CPT 23.1µM*.
`CN(CCc1ccccc1)c1cc2c(c3c1ccn3C)C1CCC2C1` (centres undefined) gave DT40 TDP1 no CPT inconclusive, IL-1B inflam inh 5.3, HT1080 IDH1KD tx -21.6%, HT1080-NT tox -18.0% and DT40 TDP1 CPT 16.4µM*.
Cc1ccc(NC(=O)CCc2nnc3n(C)c(=O)c4sccc4n23)cc1C was read as DT40 TDP1 no CPT -2.5% and DT40 TDP1 CPT -12.0%.
CCOC(=O)CC(NC(=O)Cn1nnc(-c2ccccc2F)n1)c1ccccc1Cl (centres undefined) was read as DT40 TDP1 no CPT inconclusive, IL-1B inflam inh -2.2, HT1080 IDH1KD tx 3.4%, HT1080-NT tox 0.3% and DT40 TDP1 CPT inconclusive.
For CCN(Cc1ccncc1)Cc1ccc2c(c1)CN(C(=O)c1ccc(OC)cc1)CCO2 the results were DT40 TDP1 no CPT -27.2% and DT40 TDP1 CPT -1.5%[9.04 µM].
`CC(=O)Nc1cc(-c2ccc(S(C)(=O)=O)cc2)cn2c(-c3ccc(F)cc3)cnc12` gave DT40 TDP1 no CPT inconclusive, IL-1B inflam inh inconclusive, HT1080 IDH1KD tx -27.1%, HT1080-NT tox -14.5% and DT40 TDP1 CPT inconclusive.
For COc1ccc(CNC(=O)[C@@H]2CC=C[C@@H]3CCN(Cc4ccc(Cl)c(Cl)c4)C(=O)[C@@H]32)cc1 the results were DT40 TDP1 no CPT 11.2µM*, IL-1B inflam inh 0.0, HT1080 IDH1KD tx -5.4%, HT1080-NT tox -12.3% and DT40 TDP1 CPT 23.1µM*.
Screening Cc1cc(=O)oc2cc(OCC(=O)N3c4ccccc4CC3C)ccc12 (centres undefined) returned DT40 TDP1 no CPT 2.31µM*, IL-1B inflam inh 42.3, HT1080 IDH1KD tx 2.59µM*, HT1080-NT tox 2.59µM* and DT40 TDP1 CPT 4.11µM*.
Screening O=C(NC1CCC(=O)N(CCSc2ccccc2)CC1)OCc1ccccc1 (centres undefined) returned DT40 TDP1 no CPT 15.8µM*, IL-1B inflam inh 15.4, HT1080 IDH1KD tx -4.1%, HT1080-NT tox 1.2% and DT40 TDP1 CPT inconclusive.
For Cn1c(N2CCOCC2)c(/C=N/OC(=O)c2cccnc2Cl)c2ccccc21 the results were DT40 TDP1 no CPT inconclusive, IL-1B inflam inh 51.6, HT1080 IDH1KD tx 7.6%, HT1080-NT tox -16.3% and DT40 TDP1 CPT inconclusive.
Screening CCOC(=O)n1c(=O)n(Cc2ccccc2C)c2ccccc21 returned DT40 TDP1 no CPT inconclusive, IL-1B inflam inh -3.5, HT1080 IDH1KD tx -13.0%, HT1080-NT tox -9.1% and DT40 TDP1 CPT -27.9%.
CCOC(=O)[C@]12CCC=C1N(Cc1ccc3c(c1)OCO3)C(=O)[C@H](CC(=O)NCc1ccccc1)C2 was read as DT40 TDP1 no CPT inconclusive, IL-1B inflam inh 0.0, HT1080 IDH1KD tx 23.1µM*, HT1080-NT tox -12.9% and DT40 TDP1 CPT inconclusive.
Screening CCNC(=O)C1(C)CCN(Cc2ccc(C#N)cc2)C1 (centres undefined) returned DT40 TDP1 no CPT -13.3%, IL-1B inflam inh 48.8, HT1080 IDH1KD tx 19.4%, HT1080-NT tox inconclusive and DT40 TDP1 CPT -9.5%.
COc1ccc(N2C(=NC(=O)CC3CCCCC3)SC3CS(=O)(=O)CC32)cc1 (centres undefined) was read as DT40 TDP1 no CPT 0.8%, IL-1B inflam inh 30.8, HT1080 IDH1KD tx 15.1%, HT1080-NT tox 0.3% and DT40 TDP1 CPT -24.2%.
CCCCn1c(N)c(N(CC(C)C)C(=O)c2ccc(-c3ccc(C(C)=O)cc3)o2)c(=O)[nH]c1=O was read as DT40 TDP1 no CPT -23.1%, IL-1B inflam inh 6.4, HT1080 IDH1KD tx 0.1%, HT1080-NT tox -8.8% and DT40 TDP1 CPT -11.8%.
Screening O=C(NCc1ccccn1)c1ccc(Cn2c(=S)[nH]c3ccccc3c2=O)cc1 returned DT40 TDP1 no CPT inconclusive, IL-1B inflam inh 20.4, HT1080 IDH1KD tx 0.8%, HT1080-NT tox -12.6% and DT40 TDP1 CPT -25.9%.
Cc1c(C)c2ccc(O)c(CN3CCCC3)c2oc1=O was read as DT40 TDP1 no CPT 7.6%, IL-1B inflam inh -1.9, HT1080 IDH1KD tx 15.5%, HT1080-NT tox 7.8% and DT40 TDP1 CPT 9.4%.

Source: PubChem (National Center for Advancing Translational Sciences (NCATS))
